This passage reports inhibition results from ChEMBL document CHEMBL1961873, “Compounds: GSK PKIS; Assays: Nanosyn kinase panel” (2012).

Assay [1] concerns the target Sphingosine kinase 1 (Homo sapiens) (UniProt Q9NYA1). The following applies: at 1 µM.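 Further: mean SPHK1 inhibition value reported from the GSK PKIS kinase panel screen.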
Assay [2] deals with T1, Sphingosine kinase 2 (Homo sapiens) (UniProt Q9NRA0).
T1 sequence (whole entry): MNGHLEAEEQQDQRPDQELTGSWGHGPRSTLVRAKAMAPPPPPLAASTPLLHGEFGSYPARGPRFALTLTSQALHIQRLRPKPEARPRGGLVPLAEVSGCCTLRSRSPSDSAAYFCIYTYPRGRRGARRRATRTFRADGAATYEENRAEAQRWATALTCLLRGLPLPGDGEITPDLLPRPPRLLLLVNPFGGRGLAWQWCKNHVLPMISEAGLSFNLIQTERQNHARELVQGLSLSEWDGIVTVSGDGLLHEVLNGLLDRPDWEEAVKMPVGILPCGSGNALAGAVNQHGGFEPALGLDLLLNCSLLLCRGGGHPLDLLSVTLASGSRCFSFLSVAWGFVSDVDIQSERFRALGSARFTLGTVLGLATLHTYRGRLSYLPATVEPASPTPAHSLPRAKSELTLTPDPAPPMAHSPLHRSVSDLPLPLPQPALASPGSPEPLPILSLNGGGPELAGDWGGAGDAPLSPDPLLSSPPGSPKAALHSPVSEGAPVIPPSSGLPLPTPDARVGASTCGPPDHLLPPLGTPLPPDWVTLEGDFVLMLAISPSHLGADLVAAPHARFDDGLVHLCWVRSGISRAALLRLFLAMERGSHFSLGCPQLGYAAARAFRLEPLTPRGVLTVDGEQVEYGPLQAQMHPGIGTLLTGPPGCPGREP
The following applies: at 0.1 µM.

In assay [3] the target is T1, Sphingosine kinase 2 (Homo sapiens). The following applies: at 1 µM.
For assay [4], the target named is Casein kinase II subunit alpha (Homo sapiens) (UniProt P68400). The following applies: at 0.1 µM.
Chain of Casein kinase II subunit alpha (Homo sapiens) (P68400 whole entry, looked up): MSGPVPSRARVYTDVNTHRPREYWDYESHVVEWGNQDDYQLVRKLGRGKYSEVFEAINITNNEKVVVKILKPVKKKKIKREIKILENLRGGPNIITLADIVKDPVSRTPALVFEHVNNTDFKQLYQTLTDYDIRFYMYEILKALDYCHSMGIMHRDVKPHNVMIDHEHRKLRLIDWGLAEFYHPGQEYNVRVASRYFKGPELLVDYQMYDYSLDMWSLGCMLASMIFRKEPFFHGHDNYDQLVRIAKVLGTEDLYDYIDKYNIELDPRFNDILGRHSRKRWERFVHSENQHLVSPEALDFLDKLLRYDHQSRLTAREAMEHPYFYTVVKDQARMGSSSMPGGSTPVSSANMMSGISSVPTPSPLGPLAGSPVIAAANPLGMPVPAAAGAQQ
The target is the same in assay [5]. The following applies: at 1 µM.
Assay [6] has as its target T2, Inhibitor of nuclear factor kappa-B kinase subunit alpha (Homo sapiens) (UniProt O15111).
T2 sequence (whole entry): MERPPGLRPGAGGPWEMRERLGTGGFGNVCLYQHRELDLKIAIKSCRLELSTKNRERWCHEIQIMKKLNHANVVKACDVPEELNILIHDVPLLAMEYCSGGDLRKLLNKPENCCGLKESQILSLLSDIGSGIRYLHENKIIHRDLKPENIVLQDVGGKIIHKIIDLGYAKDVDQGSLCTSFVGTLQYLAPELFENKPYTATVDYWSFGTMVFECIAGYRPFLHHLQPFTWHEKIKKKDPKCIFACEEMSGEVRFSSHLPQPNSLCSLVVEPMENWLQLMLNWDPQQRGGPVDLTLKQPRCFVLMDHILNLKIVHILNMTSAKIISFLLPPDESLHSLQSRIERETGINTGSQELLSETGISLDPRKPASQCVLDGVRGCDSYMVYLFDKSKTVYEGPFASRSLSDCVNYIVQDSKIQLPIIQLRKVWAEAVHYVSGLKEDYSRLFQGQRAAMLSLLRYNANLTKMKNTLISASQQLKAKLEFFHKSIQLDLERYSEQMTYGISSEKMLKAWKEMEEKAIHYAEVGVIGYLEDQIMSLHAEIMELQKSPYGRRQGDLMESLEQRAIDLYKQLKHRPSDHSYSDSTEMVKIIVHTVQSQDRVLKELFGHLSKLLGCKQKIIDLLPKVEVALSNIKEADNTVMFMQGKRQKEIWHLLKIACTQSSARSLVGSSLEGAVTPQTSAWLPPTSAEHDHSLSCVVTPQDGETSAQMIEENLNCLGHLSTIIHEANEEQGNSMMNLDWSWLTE
Particulars: at 0.1 µM.

For assay [7], the target named is T2, Inhibitor of nuclear factor kappa-B kinase subunit alpha (Homo sapiens). Particulars: at 1 µM.
For assay [8], the target named is T3, Inhibitor of nuclear factor kappa-B kinase subunit beta (Homo sapiens) (UniProt O14920).
T3 sequence (whole entry): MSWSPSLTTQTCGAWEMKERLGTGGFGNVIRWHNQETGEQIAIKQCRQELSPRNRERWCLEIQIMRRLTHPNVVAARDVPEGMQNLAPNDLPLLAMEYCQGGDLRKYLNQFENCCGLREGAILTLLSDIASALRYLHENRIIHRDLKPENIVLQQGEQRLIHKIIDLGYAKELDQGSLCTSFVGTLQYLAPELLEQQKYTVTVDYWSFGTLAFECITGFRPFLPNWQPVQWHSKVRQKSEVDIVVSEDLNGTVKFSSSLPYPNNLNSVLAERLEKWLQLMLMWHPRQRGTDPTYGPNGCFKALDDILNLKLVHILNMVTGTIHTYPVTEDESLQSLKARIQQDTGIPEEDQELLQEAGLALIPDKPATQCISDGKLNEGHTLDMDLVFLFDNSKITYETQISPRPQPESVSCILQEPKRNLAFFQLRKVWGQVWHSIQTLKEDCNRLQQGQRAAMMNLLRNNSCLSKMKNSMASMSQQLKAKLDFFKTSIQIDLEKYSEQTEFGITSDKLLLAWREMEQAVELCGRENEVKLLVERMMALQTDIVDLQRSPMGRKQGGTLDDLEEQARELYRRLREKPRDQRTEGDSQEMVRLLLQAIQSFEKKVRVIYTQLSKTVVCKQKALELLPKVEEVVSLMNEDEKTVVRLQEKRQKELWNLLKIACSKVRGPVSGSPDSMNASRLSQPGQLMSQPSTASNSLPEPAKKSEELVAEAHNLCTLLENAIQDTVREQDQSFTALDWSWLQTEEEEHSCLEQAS
Particulars: at 0.1 µM.

Assay [9] has as its target T3, Inhibitor of nuclear factor kappa-B kinase subunit beta (Homo sapiens). Particulars: at 1 µM.
The target in assay [10] is T4, Inhibitor of nuclear factor kappa-B kinase subunit epsilon (Homo sapiens) (UniProt Q14164).
T4 sequence (whole entry): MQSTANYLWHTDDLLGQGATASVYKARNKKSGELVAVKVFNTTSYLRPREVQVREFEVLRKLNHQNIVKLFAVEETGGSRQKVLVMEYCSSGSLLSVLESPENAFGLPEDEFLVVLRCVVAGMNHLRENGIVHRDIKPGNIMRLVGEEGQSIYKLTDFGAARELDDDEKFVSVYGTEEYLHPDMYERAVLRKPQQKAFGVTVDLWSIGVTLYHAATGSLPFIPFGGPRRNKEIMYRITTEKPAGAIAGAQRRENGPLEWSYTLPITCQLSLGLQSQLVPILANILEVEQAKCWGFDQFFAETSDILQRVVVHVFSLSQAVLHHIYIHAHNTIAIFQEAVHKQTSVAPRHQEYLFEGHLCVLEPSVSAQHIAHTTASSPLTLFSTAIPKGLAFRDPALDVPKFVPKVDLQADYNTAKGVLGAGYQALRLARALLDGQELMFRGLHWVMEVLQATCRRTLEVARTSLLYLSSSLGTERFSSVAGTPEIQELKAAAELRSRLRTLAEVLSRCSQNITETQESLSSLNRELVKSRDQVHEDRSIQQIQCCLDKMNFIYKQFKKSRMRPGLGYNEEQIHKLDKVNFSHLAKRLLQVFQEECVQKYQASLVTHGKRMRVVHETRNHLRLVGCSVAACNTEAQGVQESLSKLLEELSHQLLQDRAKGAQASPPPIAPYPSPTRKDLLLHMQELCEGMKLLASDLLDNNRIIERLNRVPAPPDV
The following applies: at 0.1 µM.

For assay [11], the target named is T4, Inhibitor of nuclear factor kappa-B kinase subunit epsilon (Homo sapiens). Particulars: at 1 µM.
In assay [12] the target is T5, Serine/threonine-protein kinase Nek1 (Homo sapiens) (UniProt Q96PY6).
T5 sequence (whole entry): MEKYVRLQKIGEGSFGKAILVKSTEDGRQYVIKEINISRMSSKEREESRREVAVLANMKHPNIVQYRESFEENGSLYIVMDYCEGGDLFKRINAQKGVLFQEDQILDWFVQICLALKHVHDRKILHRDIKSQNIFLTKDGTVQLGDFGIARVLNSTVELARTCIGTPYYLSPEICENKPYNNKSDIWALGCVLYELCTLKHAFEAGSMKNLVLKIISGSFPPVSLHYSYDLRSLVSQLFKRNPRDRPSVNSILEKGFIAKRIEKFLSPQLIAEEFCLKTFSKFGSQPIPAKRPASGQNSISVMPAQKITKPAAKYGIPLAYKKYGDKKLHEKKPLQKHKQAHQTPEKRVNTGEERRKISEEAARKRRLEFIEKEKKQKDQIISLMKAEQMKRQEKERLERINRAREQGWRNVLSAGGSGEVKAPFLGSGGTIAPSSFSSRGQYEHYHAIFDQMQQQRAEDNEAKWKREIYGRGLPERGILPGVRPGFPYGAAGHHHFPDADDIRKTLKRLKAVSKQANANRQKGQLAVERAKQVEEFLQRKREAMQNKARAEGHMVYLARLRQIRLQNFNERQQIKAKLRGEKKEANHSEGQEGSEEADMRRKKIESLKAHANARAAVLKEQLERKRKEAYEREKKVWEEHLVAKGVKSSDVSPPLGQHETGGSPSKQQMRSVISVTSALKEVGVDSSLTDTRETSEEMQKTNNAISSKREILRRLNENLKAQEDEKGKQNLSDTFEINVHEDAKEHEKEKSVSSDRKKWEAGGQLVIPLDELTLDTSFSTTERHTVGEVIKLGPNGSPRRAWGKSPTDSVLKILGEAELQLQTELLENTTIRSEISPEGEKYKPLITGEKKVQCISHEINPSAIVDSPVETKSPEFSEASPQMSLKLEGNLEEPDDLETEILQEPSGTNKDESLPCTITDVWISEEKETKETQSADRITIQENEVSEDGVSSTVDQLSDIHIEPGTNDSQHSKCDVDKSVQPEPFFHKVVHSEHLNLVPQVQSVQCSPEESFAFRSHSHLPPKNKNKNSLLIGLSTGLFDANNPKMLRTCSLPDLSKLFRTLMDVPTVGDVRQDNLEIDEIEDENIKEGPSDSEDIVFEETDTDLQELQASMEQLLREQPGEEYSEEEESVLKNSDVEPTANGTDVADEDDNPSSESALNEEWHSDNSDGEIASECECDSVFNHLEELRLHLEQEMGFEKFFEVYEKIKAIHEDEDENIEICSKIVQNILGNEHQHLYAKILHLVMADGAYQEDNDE
Particulars: at 0.1 µM.

In assay [13] the target is T5, Serine/threonine-protein kinase Nek1 (Homo sapiens). Particulars: at 1 µM.
The target of assay [14] is T6, Serine/threonine-protein kinase Nek2 (Homo sapiens) (UniProt P51955).
T6 sequence (whole entry): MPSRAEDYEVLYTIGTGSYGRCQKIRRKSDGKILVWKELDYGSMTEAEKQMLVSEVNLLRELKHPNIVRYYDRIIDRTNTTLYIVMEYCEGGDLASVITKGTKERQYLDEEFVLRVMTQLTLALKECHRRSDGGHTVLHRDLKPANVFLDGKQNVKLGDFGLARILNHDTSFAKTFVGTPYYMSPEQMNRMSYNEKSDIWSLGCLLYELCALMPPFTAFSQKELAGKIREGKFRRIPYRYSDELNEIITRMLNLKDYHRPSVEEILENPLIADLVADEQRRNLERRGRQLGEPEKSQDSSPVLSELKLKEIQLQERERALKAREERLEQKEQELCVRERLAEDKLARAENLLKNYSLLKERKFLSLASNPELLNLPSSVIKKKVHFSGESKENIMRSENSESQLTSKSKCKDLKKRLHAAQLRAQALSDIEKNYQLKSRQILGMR
The following applies: at 0.1 µM.

For assay [15], the target named is T6, Serine/threonine-protein kinase Nek2 (Homo sapiens). The following applies: at 1 µM.
Assay [16] addresses Serine/threonine-protein kinase Nek6 (Homo sapiens) (UniProt Q9HC98). Particulars: at 0.1 µM.
Assay [17] shares this target. The following applies: at 1 µM.
Assay [18] addresses Serine/threonine-protein kinase Nek7 (Homo sapiens) (UniProt Q8TDX7). Particulars: at 0.1 µM.
Assay [19] shares this target. The following applies: at 1 µM.
The target of assay [20] is T7, Serine/threonine-protein kinase Nek9 (Homo sapiens) (UniProt Q8TD19).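 Further: reported value is the mean percent inhibition of NEK9.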
T7 sequence (whole entry): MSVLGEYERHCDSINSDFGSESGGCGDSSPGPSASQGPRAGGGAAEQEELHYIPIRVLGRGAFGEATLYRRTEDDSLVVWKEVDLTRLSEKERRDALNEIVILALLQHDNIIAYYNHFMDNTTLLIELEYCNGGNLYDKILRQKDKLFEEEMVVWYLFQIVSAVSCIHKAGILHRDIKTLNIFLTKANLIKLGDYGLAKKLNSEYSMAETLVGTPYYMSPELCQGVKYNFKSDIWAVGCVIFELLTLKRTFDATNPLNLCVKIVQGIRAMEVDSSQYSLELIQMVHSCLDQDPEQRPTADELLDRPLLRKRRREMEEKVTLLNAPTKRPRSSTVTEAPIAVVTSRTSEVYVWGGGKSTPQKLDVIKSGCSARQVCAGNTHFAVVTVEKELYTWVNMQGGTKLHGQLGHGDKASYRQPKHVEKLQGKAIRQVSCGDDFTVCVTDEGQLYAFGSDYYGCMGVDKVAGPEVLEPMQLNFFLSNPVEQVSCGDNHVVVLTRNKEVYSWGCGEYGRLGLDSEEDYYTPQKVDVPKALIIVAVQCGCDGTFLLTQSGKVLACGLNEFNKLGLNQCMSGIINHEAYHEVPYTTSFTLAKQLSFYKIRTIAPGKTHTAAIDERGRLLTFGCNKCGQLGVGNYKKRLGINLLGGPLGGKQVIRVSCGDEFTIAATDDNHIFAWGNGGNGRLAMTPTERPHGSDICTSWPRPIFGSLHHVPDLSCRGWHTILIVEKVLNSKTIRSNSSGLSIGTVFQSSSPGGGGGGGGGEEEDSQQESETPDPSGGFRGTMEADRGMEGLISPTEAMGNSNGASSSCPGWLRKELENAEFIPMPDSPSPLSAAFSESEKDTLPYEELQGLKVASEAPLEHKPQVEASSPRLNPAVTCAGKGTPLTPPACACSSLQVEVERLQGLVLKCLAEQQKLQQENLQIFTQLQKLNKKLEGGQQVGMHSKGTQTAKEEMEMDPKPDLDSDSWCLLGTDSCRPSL
Particulars: at 0.1 µM.

Chain of Serine/threonine-protein kinase Nek7 (Homo sapiens) (Q8TDX7 whole entry, looked up): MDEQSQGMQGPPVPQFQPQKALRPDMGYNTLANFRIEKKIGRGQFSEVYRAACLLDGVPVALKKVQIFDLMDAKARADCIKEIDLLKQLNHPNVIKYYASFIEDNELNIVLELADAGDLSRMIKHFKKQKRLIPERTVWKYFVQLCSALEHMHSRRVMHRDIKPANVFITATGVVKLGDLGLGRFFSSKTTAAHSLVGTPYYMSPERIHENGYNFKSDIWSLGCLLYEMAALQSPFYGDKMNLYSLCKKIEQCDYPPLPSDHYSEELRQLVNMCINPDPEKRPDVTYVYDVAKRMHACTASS
Chain of Serine/threonine-protein kinase Nek6 (Homo sapiens) (Q9HC98 whole entry): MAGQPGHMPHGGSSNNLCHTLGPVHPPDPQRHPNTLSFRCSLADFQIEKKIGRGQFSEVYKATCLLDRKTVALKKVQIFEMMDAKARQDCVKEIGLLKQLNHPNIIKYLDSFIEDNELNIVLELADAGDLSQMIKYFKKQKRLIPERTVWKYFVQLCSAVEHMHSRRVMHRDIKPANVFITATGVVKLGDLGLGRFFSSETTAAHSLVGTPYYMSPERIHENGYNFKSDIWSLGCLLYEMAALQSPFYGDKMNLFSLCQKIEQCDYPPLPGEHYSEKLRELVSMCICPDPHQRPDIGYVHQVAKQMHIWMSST
Chain of Sphingosine kinase 1 (Homo sapiens) (Q9NYA1 whole entry): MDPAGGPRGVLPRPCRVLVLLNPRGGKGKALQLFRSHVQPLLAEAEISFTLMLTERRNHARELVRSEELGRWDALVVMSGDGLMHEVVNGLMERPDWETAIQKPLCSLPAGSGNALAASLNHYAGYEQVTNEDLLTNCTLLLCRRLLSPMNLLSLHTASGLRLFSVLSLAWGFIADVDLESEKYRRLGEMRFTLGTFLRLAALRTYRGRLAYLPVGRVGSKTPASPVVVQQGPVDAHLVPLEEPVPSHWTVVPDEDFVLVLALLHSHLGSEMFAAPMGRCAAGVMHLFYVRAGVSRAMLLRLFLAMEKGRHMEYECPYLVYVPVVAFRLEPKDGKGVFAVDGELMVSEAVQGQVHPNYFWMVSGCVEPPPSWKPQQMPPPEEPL

For `COc1cc(C=NNc2ncnc3c2cnn3Cc2ccccc2)ccc1O`, the inhibition (commonly the relative decrease from the control value, in per cent) in assay [1] is -3.17%; in assay [2], 2.14%; in assay [3], 0.11%; in [4], -0.94%; in assay [5] it was 13.8%; in assay [6], -2.85%. The inhibition in assay [7] was -2.41%; in [8] it was -2.63%; in assay [9], -2.75%; in assay [10] it was -4.31%; in assay [11], -4.1%; in [12] it was -1.23%. Besides, the inhibition in assay [13] is -0.61%; in assay [14] it was -5.42%; in assay [15], -5.26%; in assay [16] it was -0.58%; in [17] it was -3.89%; in [18] it was -6.27%. Besides, the inhibition in [19] was -2.54%; in assay [20], 3.47%.
